One test concerns the target SNRNP70. Put plainly: pooled miR-30 sensor sort-seq; sequence = guide strand. The settings on record: shRNA.
The sequence TATTCTTTTGATAGGTCCGTAC came in with a sensor-assay potency score (higher = more potent) of -0.682.
The same measure, in the same setting: under TTTGATAGGTCCGTACACCTCA stands 0.253; under TTGATAGGTCCGTACACCTCAA, -0.456.

The next test addresses SNRPD1. The description is as above. As to conditions: shRNA.
As for TACAGGTTCTCTGTTCTTCAGG, the sensor-assay potency score (higher = more potent) was -0.643.
For the sequence TCATGCTGACATCCACACCTGT, the sensor-assay potency score (higher = more potent) was -0.408.
On the same count and under the same terms, in the case of TATCCAGAGGTAAACTGTCTGG it was -1.01.
Still for that read-out and setting: under TAGATTTCACCTTAGGTTCAAC stands -0.589; under TTCAACATCCACAAGTAGTGTA, 0.419; under TTCTCTGTTCTTCAGGGTCATT, -1.71.
In turn, TTAAGATGTGTATTCATGCTGA displayed a sensor-assay potency score (higher = more potent) of -0.136.
For the sequence TCTGGTAGAATAAAATACCGAA, the sensor-assay potency score (higher = more potent) amounted to 0.138.
Still for that read-out and setting: in the case of TAGAATAAAATACCGAATGTTA it was -0.767.
TCTTCCTGCAACAGCTTCCCTT displayed a sensor-assay potency score (higher = more potent) of -1.09.
The same measure, in the same setting: in the case of TGTGATTGTTCCATGGACCTGT it was 1.16; in that of TCAACATCCACAAGTAGTGTAT, -0.261.

Another test has as its target SNTG1. The test is described as above. The settings on record: shRNA.
As to TTATCTGTAGAATTGCATCTCC, the sensor-assay potency score (higher = more potent) was found to be 0.36.
On the same count and under the same terms, in the case of TTGTCTTCTGATGGTCACCGTT it was -1.02; in that of TAGGTCTTGCACTGTATCCGTT, -0.173.
Same read-out and setting: under TAGCACACATGCATAGGTCTTG stands 0.196; under TGACTTTCTAGCACACATGCAT, -0.281.
In turn, TTTGTTGCAGCATCAAAGCAGA returned a sensor-assay potency score (higher = more potent) of -0.518.
Still for that read-out and setting: under TTGGAGCACATGCACAATCTTC stands -1.22.
Still for that read-out and setting: in the case of TTTAATATTGTGCTTTGTGAGA it was -0.565; in that of TTAGAGTCACTTCTTCTCCAGC, -1; in that of TGAAGCACTGTTTCCGTCGGTC, -0.425.
The same measure, in the same setting: in the case of TTGCTCGTGGTAGCAGAGCTGG it was -1.52; in that of TAATGTGTCTGTATTGTTGGGA, 0.882.

Another test addresses SNX19. The test is described as above. As to conditions: shRNA.
As to TTATTGAGGTGACAGCTCGATC, the sensor-assay potency score (higher = more potent) is -1.16.
Still for that read-out and setting: under TTCTACTCTGTCACTGTCCATG stands -0.887; under TTTCTTCACACATCCCACCCAA, -0.125.
On the same count and under the same terms, in the case of TAAAGGACTGATTATAACCGTA it was -0.44.
Same read-out and setting: in the case of TAACTCTACTTCCCTGACCTGG it was -0.776; in that of TACTCTGTCACTGTCCATGTTT, -0.134.
In turn, TTAATATACAGCACTTCCCTGT registered a sensor-assay potency score (higher = more potent) of 0.105.
Regarding TTTCCAGTAACTTTGTCTGTTT, the sensor-assay potency score (higher = more potent) is -0.546.
On the same count and under the same terms, in the case of TGAACTTTCGTAGATCTGGTTT it was -0.266; in that of TGAGGTGACAGCTCGATCCAGC, 0.362; in that of TAGATCTGGTTTCTCCTCCAGA, -0.172.
The same measure, in the same setting: in the case of TACTTCACAGTATAGAGTGTGT it was -0.265.

Values taken from the OligoGym collection.
Further: reference of the scale not given here.
